Assay results from PubChem BioAssay AID777 (Sanford-Burnham Center for Chemical Genomics, 2007).
The campaign covered roughly 96,000 compounds. About 19,000 (20%) were called active. Not all results are given here. A number with no mark means an inactive call.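 Rule for the calls: active = blocking of liver enzyme CYP2C9 beyond about 50% at 5 µM (limit read from the data); inactive = the rest.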

Biological target: Cytochrome P450 2C9 (Homo sapiens) (UniProt P11712)
Experiment: blockers of cytochrome P450 2C9 activity – biochemical, luminescence, ADME assay, primary screen (AID 777)
Conditions: CYP2C9 Supersomes, luciferin-H conversion, at 5 µM, active compounds read high

Sequence of Cytochrome P450 2C9 (Homo sapiens) (P11712 whole entry, looked up): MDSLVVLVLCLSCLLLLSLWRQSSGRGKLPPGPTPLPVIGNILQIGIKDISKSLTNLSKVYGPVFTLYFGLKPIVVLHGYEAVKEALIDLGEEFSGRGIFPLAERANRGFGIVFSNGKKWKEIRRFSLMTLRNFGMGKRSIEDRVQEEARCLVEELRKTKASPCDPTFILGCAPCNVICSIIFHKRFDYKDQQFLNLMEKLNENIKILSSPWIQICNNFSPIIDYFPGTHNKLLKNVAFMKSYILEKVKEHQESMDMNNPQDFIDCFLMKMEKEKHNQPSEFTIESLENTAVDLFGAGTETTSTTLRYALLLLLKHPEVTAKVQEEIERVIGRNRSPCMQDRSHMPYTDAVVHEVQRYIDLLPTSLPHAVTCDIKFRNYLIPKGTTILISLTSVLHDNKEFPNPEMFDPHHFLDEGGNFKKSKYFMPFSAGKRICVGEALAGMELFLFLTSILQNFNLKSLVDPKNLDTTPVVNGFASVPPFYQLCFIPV

| Structure (SMILES) | inhibition |
| --- | --- |
| COC(=O)c1ccccc1NC(=O)CSc1ccccn1 | -10.9% |
| COCCCNC(=O)C1CC(=O)N(CCc2ccccc2)C1 (centres undefined) | -3.7% |
| O=C(c1ccco1)N1CCN(c2cccc(Cl)c2)CC1 | 17.6% |
| Cc1ccc(S(=O)(=O)NCC(C)NS(C)(=O)=O)cc1 (centres undefined) | 60.2% (active) |
| CCc1c(C)c2c(C)[nH]nc2oc1=O | -66% |
| COc1ccc(C(=O)NC(=O)CSc2nnc(-c3ccco3)n2-c2ccccc2)cc1 | -13.3% |
| COc1ccc(-c2nnc(SC(=O)N3c4ccccc4Sc4ccccc43)o2)cc1 | 83.1% (active) |
| O=c1[nH][nH]c(=O)c2cc(N3CCCC3)ccc12 | 2.6% |
| CN1C(=O)c2ccc(NC(=O)C3CCCCC3)cc2C1=O | 3.3% |
| O=C(Nc1ccc(Cl)cn1)c1cnn2cccnc12 | 11.4% |
| COCc1cc(C)nc2sc3c(=O)n(-c4cccc5ccccc45)nnc3c12 | 26.8% |
| O=C(CN1C(=O)CSc2ncccc21)N1CCOCC1 | 41.4% |
| CCOC(=O)CSc1nnc(CNc2nc(-c3ccccc3)cs2)n1C | -2.1% |
| COc1ccc(-c2nnc(SCC(=O)c3ccco3)n2-c2ccccc2)cc1 | -14.6% |
| O=C(COC(=O)c1ccccc1NC(=O)c1ccco1)Nc1ccc2c(c1)OC(F)(F)O2 | 76.1% (active) |
| CCC(c1nnnn1C1CCCC1)N(Cc1cccs1)Cc1cc2cccc(C)c2[nH]c1=O (centres undefined) | -52.1% |
| O=C(C(NS(=O)(=O)c1cccc2nsnc12)c1ccccc1)N1CCN(c2ccccn2)CC1 (centres undefined) | 78.6% (active) |
| Cn1nc(-c2ccccc2)c(CSc2cccc(Cl)c2)c1Cl | 44.7% |
| O=C(OC1CCCCC1=O)c1cccc(S(=O)(=O)NCc2ccccc2)c1 (centres undefined) | 43.1% |
| COC(=O)c1ccc(C2C(Oc3ccccc3C)C(=O)N2CCc2ccc(OC)c(OC)c2)cc1 (centres undefined) | 54.9% (active) |
| COc1ccc(NC(=O)ON=C2c3ccccc3-c3ccccc32)cc1 | 16% |
| O=C(Nc1nnc(-c2ccc(Cl)cc2)o1)c1ccccc1Br | 26% |
| O=C(CSc1nnc2ccccn12)c1ccccc1 | -8.3% |
| COCCn1c(=S)[nH]c2cc(C(=O)NCCc3ccc(OC)c(OC)c3)ccc2c1=O | 55.7% (active) |
| CCCOP(=O)(c1ccc(N(C)C)cc1)C(O)c1cc(OC)c(OC)c(OC)c1 (centres undefined) | -3.1% |

| Structure (SMILES) | inhibition |
| --- | --- |
| CCOC(=O)c1cccc(NC(=O)CCc2c(C)nc3ncnn3c2C)c1 | 15.2% |
| COc1ccc(CCN2C(=O)c3[nH]nc(-c4ccccc4O)c3C2c2ccc(C)cc2)cc1OC (centres undefined) | 58% (active) |
| CNC(=O)c1csc(-c2ccccc2)n1 | 13.2% |
| O=C(Oc1cccnc1)c1cc2ccccc2oc1=O | 30.1% |
| CCn1c(NCCc2ccc(OC)c(OC)c2)nc2c1c(=O)n(C)c(=O)n2C | 12.4% |
| CCCNC(=S)NC1CC2CCCC(C1)N2CC(C)C (centres undefined) | -4.2% |
| O=C(Cc1ccccc1)n1nc(-c2ccccc2)nc1NCc1ccco1 | 8.8% |
| COc1cc(C2C(C#N)=C(N)Oc3n[nH]c(-c4ccccn4)c32)cc(OC)c1OC (centres undefined) | -6.2% |
| COc1ccccc1NC(=O)CSc1nnc(-c2ccoc2C)n1CCc1ccccc1 | 43.7% |
| Cc1ccc(Cc2c(C)nc3nc(SCC(=O)NCCN4CCOCC4)nn3c2C)cc1 | 9% |
| CC(C)(C)OC(=O)c1c(N)n(CCCN2CCCC2=O)c2nc3ccccc3nc12 | -1.7% |
| O=C(CCCCn1c(=O)[nH]c2ccccc2c1=O)NCc1ccc2c(c1)OCO2 | 69% (active) |
| Cn1c(=NC(=O)c2ccco2)sc2cccc(F)c21 | 1% |
| COc1ccc(N(CC(=O)NC2CCCCC2)S(=O)(=O)c2c(C)[nH]c(=O)[nH]c2=O)cc1 | 33.9% |
| COC(=O)c1ccc(C2NC(=O)NC(C)=C2C(=O)N(C)C)cc1 (centres undefined) | -16.8% |
| COc1ccc(S(=O)(=O)N2CCN(C(=O)c3cccs3)CC2)cc1OC | -35.4% |
| CCn1c(Cc2ccccc2)nnc1SCc1nc2ccccc2c(=O)[nH]1 | -61.8% |
| CCOc1ccccc1N=C1NC(=O)CS1 | -11.8% |
| COc1ccccc1NC(=S)NC(=O)C(C)C | 12.2% |
| Cc1cc(C)cc(NC(=O)CSCc2cnn(-c3ccccc3)c2-n2cccc2)c1 | 44% |
| Cn1c2c(c(=O)n(C)c1=O)C(c1cccc([N+](=O)[O-])c1)Nc1ccccc1O2 (centres undefined) | 50.4% (active) |
| Cc1ccc(C(=O)OC2=CC(=O)CC(C)(C)C2)cc1 | 28.3% |
| Cc1c(C)c2cc3c4c(oc3c(C)c2oc1=O)CCCC4 | 9.6% |
| CCc1ccc(/C=N/NC(=O)c2ccc(OC3CCCC3)cc2)s1 | -41.1% |
